Compounds without any hit were thinned out: in the full panel of roughly 83,000, 20% have a hit.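 Compound tested at a single concentration for 48 hours in 96-well plates; a percent growth value below 10 was scored as active.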 The source made the active and inactive calls.
Legend:
Experiment in all cases: NCI-60 one-dose screen, 48 h (100 = growth as untreated, 0 = no growth, -100 = all killed)
Details in all cases: 10 µM unless noted
[1] = system: T-47D breast
[2] = system: BT-549 breast
[3] = system: MDA-MB-435 melanoma
[4] = system: MCF7 breast
[5] = system: HCT-116 colon
[6] = system: HCC-2998 colon
[7] = system: KM12 colon
[8] = system: MDA-MB-468 breast
[9] = system: SW-620 colon

Measured: growth

C=C1CC[C@@H]2[C@]3(C)COC(c4cn[nH]c4-c4ccc(C)cc4)O[C@@H]3CC[C@@]2(C)[C@@H]1C/C=C1/C(=O)OCC1O (some centres not stated)
inactive: [1] 39.4% | [7] 39.3%
active: [2] -30.5% | [3] -16.6% | [4] 8.74% | [5] -68.5% | [6] 2.89% | [8] -49.3%

COc1cc(CNC(=O)/C=C/c2ccc3c(c2)OCO3)ccc1OCc1cn(-c2cccc(C(F)(F)F)c2)nn1
active: [2] -10.7% | [5] -25.3% | [6] 8.65% | [8] -21.4%
inactive: [1] 17.1% | [3] 39.9% | [4] 12.2% | [7] 48.8%

CC(C)c1ccc2c(N)c(C(=O)Nc3cccc(C(F)(F)F)c3)sc2n1
inactive: [1] 51.8% | [2] 112% | [3] 82.5% | [4] 70.3% | [5] 81.4% | [6] 73.1% | [7] 43.2% | [8] 13.2%

CC(C)c1ccc2c(N)c(C(=O)Nc3ccc(C(F)(F)F)cn3)sc2n1
inactive: [1] 23.2% | [2] 42.1% | [3] 54.8% | [4] 36.9% | [5] 47.3% | [6] 96.1% | [7] 57% | [8] 14.8%

C=C1CC[C@@H]2[C@]3(C)COC(c4cn(-c5ccccc5)nc4-c4ccccc4)O[C@@H]3CC[C@@]2(C)[C@@H]1C/C=C1/C(=O)OC[C@H]1O (some centres not stated)
active: [1] -62.9% | [2] -88.9% | [3] -65.9% | [4] -9.94% | [5] -97.5% | [6] -97.7% | [7] -56.2% | [8] -90.1%

COc1ccc2cc([C@H](C)C(=O)N/N=C/c3ccc(Br)cc3)ccc2c1
inactive: [1] 90.3% | [2] 104% | [3] 103% | [4] 90.7% | [5] 103% | [6] 107% | [7] 105% | [8] 100%

N/C(=N\c1nc2ccccc2s1)NC(=O)NCCCCCCO
active: [1] 9.9% | [8] 2.33%
inactive: [2] 21.4% | [3] 41.2% | [4] 30% | [5] 36.9% | [6] 82% | [7] 55.1%

COc1ccc(/C=C2\C(=O)Nc3ccc(Cl)cc32)cc1OCc1ccccn1
inactive: [1] 51.9% | [2] 46.1% | [3] 75.1% | [4] 34.7% | [5] 21.1% | [6] 79.6% | [7] 75.2% | [8] 59%

O=C(O)c1cccc(-c2ccc(/C=N/NC(=O)c3[nH]c4ccc(Br)cc4c3-c3ccccc3)s2)c1
inactive: [1] 54.5% | [2] 49.3% | [3] 10.4% | [4] 13.7% | [5] 31.5% | [6] 49.9% | [7] 21.6% | [8] 15.7%

CC(=O)Oc1ccccc1C(=O)[Se]C(=NC1CCCCC1)NC1CCCCC1
active: [1] -43.3% | [2] -91.7% | [3] -77.2% | [4] -82.1% | [5] -69.9% | [6] -92.6% | [7] -67.8% | [8] -77.8%

CC(=O)Nc1cccc(Nc2nccc(N[C@@H](C)c3ccccc3)n2)c1
active: [2] 9.69% | [5] 9.73% | [7] 3.5%
inactive: [1] 40.2% | [3] 18.7% | [4] 16.5% | [6] 27.1% | [8] 18.1%

COc1ccc2nc(Nc3cccc(NC(=O)c4ccc(CN5CCCN(C)CC5)c(C(F)(F)F)c4)c3)ccc2c1
active: [1] -44.6% | [2] -61.4% | [3] -42.8% | [4] -62.8% | [5] -47.1% | [6] -62.6% | [7] -47.5% | [8] -71.1%

CSc1ccc(C(=O)Nc2ccc3nnn(/C(C#N)=C/c4ccccn4)c3c2)cc1
active: [1] -45.3% | [2] -67.9% | [3] -20.9% | [4] -79% | [5] -5.03% | [6] -76.3% | [7] -57.1% | [8] -69.1%

COc1ccc([C@H](C)Nc2nc(Cl)nc3ccccc23)cc1
inactive: [1] 49.4% | [2] 60.3% | [3] 45.8% | [4] 28.8% | [5] 20.9% | [6] 93.6% | [7] 43% | [8] 15.1%

O=C(/C=C/c1ccc(-c2ccccc2)cc1)c1nc2ccccc2n1Cc1ccc(Br)cc1
active: [1] 7.98%
inactive: [2] 41.7% | [3] 61.9% | [4] 21.3% | [5] 24% | [6] 62.6% | [7] 74.3% | [8] 49.6%

C=Cn1cc(C(=O)O)c(=O)c2cc(F)c(N3CCN(c4nccc(-c5nccs5)n4)CC3)cc21
active: [1] -1.23% | [2] -49.1% | [3] -38% | [4] 0.211% | [5] -33.8% | [6] -62.1% | [7] -15% | [8] -61.9%

Cc1c(C(=O)NNC(=O)c2ccc(Cl)cc2)nnn1-c1ccc(Br)cc1
inactive: [1] 93% | [2] 96.5% | [3] 100% | [4] 84.3% | [5] 89.5% | [6] 105% | [7] 104% | [8] 95.6%

CC1=C(C(=O)c2ccccc2)C(c2cccc(Cl)c2Cl)n2c(nc3ccccc32)N1 (configuration not stated)
inactive: [1] 76.6% | [2] 52.4% | [3] 72.1% | [4] 26.7% | [5] 50.1% | [6] 88% | [7] 92%
active: [8] -38.3%

N#Cc1ccc(/C=N/NC(=O)c2[nH]c3ccc(Br)cc3c2-c2ccccc2)o1
inactive: [1] 23.8%
active: [2] -7.06% | [3] -3.87% | [4] 7.95% | [5] 1.43% | [6] -30.9% | [7] 6.36% | [8] -13.6%

CC(=O)Nc1cccc(Nc2nc(N[C@H]3CCCc4ccccc43)c3ccccc3n2)c1
inactive: [1] 102% | [2] 131% | [3] 102% | [4] 95.6% | [5] 108% | [6] 117% | [7] 101% | [8] 101%

Cc1ncsc1-c1ccc(CNC(=O)[C@@H]2C[C@@H](O)CN2C(=O)[C@@H](NC(=O)C2(F)CC2)C(C)(C)C)c(OCCOCCOCCOCCOc2nc(Nc3cc(S(C)(=O)=O)ccc3N[C@@H](c3cccc4c3OC(F)(F)O4)c3ncccc3Cl)nc(N3CCNCC3)n2)c1
active: [2] -34.3% | [4] 5.45% | [8] -19.8%
inactive: [1] 76.6% | [3] 86.9% | [5] 69.5% | [6] 71.2% | [7] 71.2%

COc1cc(CNC(=O)/C=C/c2ccc3c(c2)OCO3)ccc1OCc1cn(-c2ccc([N+](=O)[O-])cc2)nn1
inactive: [1] 65.5% | [2] 71.9% | [3] 101% | [4] 81.8% | [5] 85.3% | [6] 104% | [7] 100% | [8] 72.4%

O=C(N/N=C/c1ccc(-c2ccc(O)cc2)s1)c1[nH]c2ccc(Br)cc2c1-c1ccccc1
inactive: [1] 12.4%
active: [2] -12.1% | [3] 2.37% | [4] 6.81% | [5] 1.35% | [6] 7.81% | [7] 7.71% | [8] 5.96%

O=c1[nH]n(C(=S)N/N=C/c2ccccc2Cl)c(=O)c2ccccc12
inactive: [1] 12.2% | [3] 22.4% | [4] 10.7%
active: [2] -57.5% | [5] -83.4% | [6] -36.5% | [7] 8.85% | [8] -26.7%

N#Cc1c(-c2ccc(Cl)cc2)nc2n[nH]c(-c3ccc(Cl)cc3)c2c1-c1cccs1
active: [1] 6.48%
inactive: [2] 55.4% | [3] 60.5% | [4] 44.7% | [5] 35.4% | [6] 69.3% | [7] 42% | [8] 50.8%

O=c1c2ccccc2nc(-c2ccccc2)n1/N=C/c1ccc2ccccc2c1
inactive: [1] 56.4% | [2] 51.8% | [3] 55% | [4] 34.2% | [5] 22.1% | [6] 57.5% | [7] 45% | [8] 67.2%

N#Cc1c(-c2ccccc2Cl)cc(-c2c[nH]c3ccccc23)[nH]c1=O
inactive: [1] 65% | [2] 73.9% | [3] 23.6% | [4] 50.9% | [5] 52.4% | [6] 73.1% | [7] 71% | [8] 20.7%

CC1=C(C(=O)c2ccccc2)C(c2cccc3ccccc23)n2c(nc3ccccc32)N1 (configuration not stated)
active: [8] -12.7%
inactive: [1] 89.9% | [2] 61.1% | [3] 72.6% | [4] 38.1% | [5] 31.7% | [6] 95.5% | [7] 90.6%

CSc1ccc(NC(=O)c2ccc3nnn(/C(C#N)=C/c4ccccn4)c3c2)cc1
active: [1] -73.4% | [2] -70.4% | [3] -78.4% | [4] -71.3% | [5] 0.694% | [6] -70.6% | [7] -70.4% | [8] -71.3%

Cc1ccc(C(=O)C(c2c[nH]c3ccccc23)c2c[nH]c3ccccc23)cc1
active: [9] 0.879% | [4] 9.47% | [5] -62.3% | [6] 4.87%
inactive: [1] 45.7% | [3] 19.4% | [7] 26.1% | [8] 26%

N#Cc1ccc(C(=O)Nn2c(N)cc3ccccc3c2=O)cc1
inactive: [1] 54.3% | [2] 85.4% | [3] 107% | [4] 39.3% | [5] 81.7% | [6] 108% | [8] 76.4%

Reference: PubChem BioAssay (NCI)
